From PubChem BioAssay (NCI)
Compounds without any hit were thinned out: in the full panel of roughly 83,000, 20% have a hit.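 A percent growth of 40 corresponds to 60% growth inhibition; 0 means no net growth; -100 means all cells died. Active threshold: below 10.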 Unmarked numbers belong to inactive results. Calls of active or inactive are those of the source.

Experiments:
Assay in all cases: NCI-60 one-dose screen, 48 h (100 = growth as untreated, 0 = no growth, -100 = all killed)
HT29 colon = conditions: 10 µM unless noted
SNB-75 CNS = conditions: 10 µM unless noted
SNB-19 CNS = conditions: 10 µM unless noted
U251 CNS = conditions: 10 µM unless noted
PC-3 prostate = conditions: 10 µM unless noted
SK-MEL-5 melanoma = conditions: 10 µM unless noted
UACC-62 melanoma = conditions: 10 µM unless noted
LOX IMVI melanoma = conditions: 10 µM unless noted
SK-MEL-28 melanoma = conditions: 10 µM
SK-MEL-2 melanoma = conditions: 10 µM unless noted

| SMILES | growth (HT29 colon) | growth (SNB-75 CNS) | growth (SNB-19 CNS) | growth (U251 CNS) | growth (PC-3 prostate) | growth (SK-MEL-5 melanoma) | growth (UACC-62 melanoma) | growth (LOX IMVI melanoma) | growth (SK-MEL-28 melanoma) | growth (SK-MEL-2 melanoma) |
| --- | --- | --- | --- | --- | --- | --- | --- | --- | --- | --- |
| Cc1cc(Br)c(N)c(Br)c1 | 106% | 84.3% | 103% | 96.4% | 93% | 102% | 98.6% | 93.6% | 101% | 110% |
| CCOc1cccc(/C=N/NC(=O)C(=O)Nc2cccc(C(F)(F)F)c2)c1O | 41.3% | 68.1% | 41.3% | 22.9% | 44.5% | -25.5% (active) | 2.68% (active) | 6.47% (active) | 44.6% | 36.9% |
| Cc1cccc2c(=O)c3c(sc12)c(NCCN)nc1ccccc13 | -54.9% (active) | 15.2% | -2.48% (active) | -77.2% (active) | -42.9% (active) | -22.9% (active) | -86.6% (active) | -92.9% (active) | -86.1% (active) | -34.9% (active) |
| COc1ccc(/C(C#N)=C/c2nc3c(N4CCOCC4)nc(Cl)nc3n2C)cc1OC | 3.73% (active) | -7.9% (active) | 23.5% | 12.5% | 9.66% (active) | -50.5% (active) | -5.32% (active) | -71% (active) | 15.1% | 42.7% |
| COc1ccc(/C=C2\N=C(c3ccccc3)N(c3ccc(-c4nc5ccc(C)cc5s4)cc3)C2=O)cc1 | 88.9% | 69.9% | 84.3% | 81.2% | 63.1% | 85.3% | 73.2% | 98.2% | 114% | 85.2% |
| CCN1C(=O)N(CC)C2C1NN=c1s/c(=C3\C(=O)N(C(C)C)c4ccccc43)c(=O)n12 (stereo not given) | 2.15% (active) | 41.2% | 31.3% | 20.6% | 25.8% | 2.79% (active) | 16.9% | 20.7% | 57.4% | 23.8% |
| O=C(Nc1ccc(N2CCNCC2)cn1)c1[nH]ncc1Nc1ncnc2sc3c(c12)CCC3 | -42.3% (active) | 85.7% | 10.7% | -71.9% (active) | -30.6% (active) | 59.7% | 38.9% | -79.6% (active) | -40.3% (active) | 89.7% |
| Oc1c(C(Nc2ccccn2)c2cccc(Oc3ccccc3)c2)ccc2cccnc12 (stereo not given) | -93.5% (active) | -99.1% (active) | -80.7% (active) | -89.2% (active) | -90.3% (active) | -68.1% (active) | -86.6% (active) | -86.5% (active) | -97.2% (active) | -82.9% (active) |
| COc1cccc2c(=O)c3c(sc12)c(NCCCNCCO)nc1ccccc13 | -43.8% (active) | 17.2% | 63.6% | 14.4% | 45% | 72.6% | 77.4% | 37.2% | 81.9% | 94.1% |
| CC(C)(C)c1ccc(C2CC(=O)C3=C(C2)Nc2ccccc2N(C(=O)c2ccccc2Cl)C3c2ccc(F)cc2)cc1 (stereo not given) | -9.44% (active) | 66.4% | 9.35% (active) | 3.98% (active) | 8.88% (active) | -97.5% (active) | -53.8% (active) | -11.8% (active) | 38.6% | -11.5% (active) |
| Cc1ccc(NCCNCC(O)CO)c2c(=O)c3ccccc3sc12 (stereo not given) | -61.1% (active) | 44.6% | 26.3% | 9.2% (active) | 13.6% | -81% (active) | -49.9% (active) | -95.2% (active) | 1.81% (active) | 75.8% |
| Cn1cc([C@@H]2Nc3ccc4[nH]ncc4c3[C@H]3[C@H]4CCC(C4)[C@H]32)c(C(F)(F)F)n1 | 16% | 13.1% | 50.7% | 42.5% | 52.1% | 30.5% | 30.4% | 44.2% | 62% | 21.1% |
| COc1ccc(C2NCCc3c2[nH]c2ccccc32)cc1CN1CCN(c2ccc(F)cc2)CC1 (stereo not given) | -3.33% (active) | 24.4% | 77.9% | 26% | 44.8% | -40.7% (active) | 12.5% | 2.51% (active) | 67.9% | 64.1% |
| CCN1CCN(c2cc(C)c3cc(NC(=O)c4ccc(OC)c(OC)c4)ccc3n2)CC1 | 13% | 66.9% | 58.1% | 45.6% | 49.2% | 19.4% | 27.3% | 33.4% | 51.9% | 50.7% |
| CSc1nc2c(c(=O)n1C)N=C1c3ccccc3C(=O)C1C(c1ccccc1)N2 (stereo not given) | 52.2% | 50% | 82.4% | 74.5% | 64.9% | 69.2% | 107% | 74.5% | 72.5% | 66.2% |
| COc1cc(/C=C/C(=O)c2c(C)nc3ccccc3c2/C=C/c2ccccc2)cc(OC)c1OC | -1.3% (active) | 14.2% | 1.12% (active) | -14.1% (active) | 20.5% | 8.08% (active) | 10.5% | -86.7% (active) | 1.27% (active) | -6.78% (active) |
| Cn1c(C(=O)c2cccc3ccccc23)nc2ccccc21 | 20.7% | 38.9% | 10.3% | 5.7% (active) | 27.7% | -38.1% (active) | -27.2% (active) | 2.82% (active) | 40.8% | 9.69% (active) |
| COC(=O)/C(CCC=C(C)C)=C1\[C@@H](OC(C)=O)C[C@@]2(C)[C@H]1CC(=O)[C@H]1[C@@]3(C)CC[C@H](NCc4ccccc4)[C@@H](C)[C@@H]3CC[C@@]12C | 37.8% | 83.2% | 95.7% | 74% | 70.4% | 89.6% | 86.7% | 81.8% | 96.7% | 106% |
| Cn1c(/C=C(\C#N)c2cccc(C(F)(F)F)c2)nc2c(N3CCOCC3)nc(Cl)nc21 | -41.5% (active) | -22.7% (active) | 56.3% | 2.31% (active) | -42.6% (active) | 9.34% (active) | -81.1% (active) | -87.9% (active) | -87.2% (active) | -21.2% (active) |
| O=C(/C=C/c1ccc(C(F)(F)F)cc1)c1ccc(Nc2nc(NCCO)nc(Nc3ccc(Cl)cc3)n2)cc1 | 5.76% (active) | 37.4% | 76% | -41.8% (active) | 32.9% | 84.7% | 62.4% | 0.53% (active) | 73% | 99.9% |
